# An excerpt weighted towards active compounds, which were near 3.6% of everything screened.
# TRHR ag: activates the human TRH receptor; 360,000 compounds, 0.18% hits; P34981; TRHR cells, calcium flux fluo-8, FDSS agonist mode; AID 493084; activation, % at 2 µM; note: 0% is about no effect
#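 In this calcium-flux screen, cells bearing human TRHR are dye-loaded with fluo-8, baselined for 10 cycles, then exposed to library compounds; positive kinetic calcium responses during the agonist phase mark hits, with TRH as control.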
# D1 antag: blocks dopamine activation of the human D1 receptor; AID 504652; P21728; 360,000 compounds, 3.2% hits; HEK293 TREx D1 cells, calcium flux, dopamine EC80; stronger effect = lower value; activity change, negative = inhibition, % at 10 µM; in the data active = activity change below about -30%; note: % is set by controls: 0 for no effect and ±100 for the full control effect
# Target sequence (P21728 whole entry, looked up): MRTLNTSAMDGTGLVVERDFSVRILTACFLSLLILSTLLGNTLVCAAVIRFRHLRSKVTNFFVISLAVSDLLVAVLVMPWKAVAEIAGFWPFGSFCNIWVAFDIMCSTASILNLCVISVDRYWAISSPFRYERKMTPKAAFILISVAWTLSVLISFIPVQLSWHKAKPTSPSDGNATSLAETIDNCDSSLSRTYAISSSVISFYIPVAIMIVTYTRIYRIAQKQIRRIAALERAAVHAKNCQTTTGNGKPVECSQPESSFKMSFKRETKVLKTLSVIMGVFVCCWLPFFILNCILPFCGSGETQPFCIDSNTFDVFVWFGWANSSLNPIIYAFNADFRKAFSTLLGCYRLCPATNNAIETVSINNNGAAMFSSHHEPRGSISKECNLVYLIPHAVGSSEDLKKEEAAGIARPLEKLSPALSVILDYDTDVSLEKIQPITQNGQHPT
#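 Inducible Hek293 Trex D1 cells (tetracycline, overnight, 30 C). Calcium dye 30–90 min RT. Antagonist mode: EC80 dopamine added after 180 s compound read.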
# TRHR PAM: allosterically enhances the human TRH receptor | enhancement, % at 2 µM | P34981 | TRHR cells, fluo-8 calcium fluorescence, EC20 TRH enhancement | 360,000 compounds, 0.66% hits; in the data active = enhancement above about 30%; note: 0% is about no effect
#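 TRHR-expressing cells loaded with fluo-8 calcium dye were read kinetically (ex 480/em 530) during compound addition, then stimulated with an EC20 of TRH (10 nM final). Enhancement of the Gq-mediated intracellular calcium response was scored.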
# D1 PAM: potentiators of human D1 dopamine receptor; AID 504651; 360,000 compounds, 0.036% hits; HEK293 TREx D1 cells, calcium flux, dopamine EC20 potentiation; potentiation, % at 10 µM; in the data active = potentiation above about 30%; note: 0% is about no effect
# LDHA inh: LDHA (human) enzyme inhibition; P00338; purified LDHA, NADH/diaphorase-resazurin fluorescence; stronger effect = lower value; activity change, % (values are at about 110 or 230 µM); 480,000 compounds, 0.15% hits; AID 1347041; in the data active = activity change below about -30%;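 note: plate controls were DMSO wells for no effect and wells without enzyme for full effect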
#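 Enzyme activity of human lactate dehydrogenase 5 (2 nM; 0.06 mM NADH, 0.2 mM pyruvate, 5 min, RT) is measured via a resazurin/diaphorase fluorescence readout of residual NADH.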
# D1 ag: agonists of human D1 dopamine receptor | activation, % at 2 µM | HEK293 T-REx D1 cells, calcium flux, agonist mode | P21728 | 360,000 compounds, 1% hits | AID 504660; note: 0% is about no effect
#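 Agonism was scored from calcium flux recorded over 180 s (1 read/s) after pintool compound addition, following a 10-cycle baseline. Cells were inducible force-coupled HEK293 TREx D1, plated overnight at 30 C and loaded with no-wash calcium dye.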
# Starred values were filed as active, the others as inactive; · = not tested or not shown. Cut-off read from the data, not from the text of the source, unless noted: active = activation above about 30%; inactive = the rest.
SMILES,TRHR ag,D1 antag,TRHR PAM,D1 PAM,LDHA inh,D1 ag
Cc1cnc(C(=O)OCC(=O)Nc2cc(-c3ccccc3)nn2-c2ccccc2)cn1,0.0,4.8,32.0*,2.4,-0.2,1.3
O=C(CSc1ncnc2sc3c(c12)CCCC3)c1ccccc1,0.1,6.4,3.5,5.0,-5.0,-0.5
O=C1c2ccccc2S(=O)(=O)c2cc(C(=O)N(c3ccccn3)c3ccccn3)ccc21,69.9*,-24.5,39.6*,-4.7,4.9,300.3*
CC1CCN(CCOCCOc2ccccc2Br)CC1,1.1,-47.9*,7.2,-3.0,-14.0,5.2
COc1ccc(CN2C(=NC(=O)C3CC3)SC3CS(=O)(=O)CC32)cc1OC (stereo unspecified),0.7,-30.7*,3.2,-5.8,1.5,1.7
O=C(NCc1ccccn1)c1n[nH]c2ccccc12,-0.1,-0.3,39.2*,-0.2,-4.4,2.2
O=C(c1ccc2nccnc2c1)N1CCN(c2cccc(C(F)(F)F)c2)CC1,0.0,20.3,30.5*,1.2,1.7,-1.0
Cc1ccc(CNC(=O)c2cc(NS(=O)(=O)c3ccc(C)cc3)ccn2)cc1,-0.4,-31.7*,2.7,3.0,-8.1,-0.6
COc1ccc(NC2=NCC(Cc3ccc(Br)cc3)S2)cc1 (stereo unspecified),0.1,3.2,5.2,-5.2,-4.7,31.8*
CCOC(=O)Cn1c(=O)n(CC(=O)OCC)c2ccccc21,0.7,0.7,-4.0,0.7,0.6,0.6
COc1ccc(CC2(C)OC(c3ccc(C)cc3)=NN2C(C)=O)cc1 (stereo unspecified),-0.8,13.2,7.9,-4.7,-0.8,5.9
N=c1oc2cc(O)ccc2cc1C(=O)Nc1ccccn1,4.9,13.5,31.0*,2.5,·,4.5
Cc1cccc(-n2ccnc2SCC(=O)Nc2ccccc2C(F)(F)F)c1,-0.4,-40.0*,-4.3,-4.0,-0.2,1.0
COc1ccc(C2N3CC4(C)CN2CC(C)(C3)C4O)cc1 (stereo unspecified),0.6,3.4,4.7,-0.5,-8.2,2.8
COc1ccccc1NC(=S)NCC1CCCO1 (stereo unspecified),0.2,-25.5,-4.9,-6.4,-11.1,0.4
COc1ccc2c(c1)c(=O)c(S(=O)(=O)c1ccc(C)cc1)cn2C,·,·,·,·,-2.7,·
Cc1noc(/C=C/c2ccc(-c3ccccc3Cl)o2)c1[N+](=O)[O-],31.8*,-3.6,10.4,1.6,3.3,133.5*
CC(=O)c1ccc(N2CCN(C(=O)c3cc4c(s3)-c3ccccc3OC4)CC2)cc1,0.2,-64.4*,-1.3,-5.2,5.4,0.1
COc1ccc(F)cc1S(=O)(=O)N1CCN(c2ccccn2)CC1,0.6,10.3,-6.9,1.3,-5.7,1.2
CCn1nc(C(=O)NCC(c2cccs2)N2CCOCC2)c2ccccc2c1=O (stereo unspecified),-1.2,-34.8*,11.3,-10.4,-1.8,3.4
COCc1nc2ccccc2n1CCCOc1ccccc1,0.2,5.7,-7.4,-1.1,-4.9,0.3
O=c1oc2ccccc2c(NC2CCCC2)c1NS(=O)(=O)c1ccc(Cl)cc1,·,·,·,·,17.5,·
CCc1nc2ccccc2n1CCCCOc1cccc(C)c1,-1.7,-7.0,-2.5,1.8,4.4,11.3
FC(F)(F)c1ccccc1/C=N/n1c(COc2ccccc2)n[nH]c1=S,-0.5,-35.6*,2.5,-5.6,1.3,38.3*
O=C(COC(=O)COc1ccccc1)Nc1ncc(Cl)cc1Cl,·,·,·,·,-8.2,·
SMILES,TRHR ag,D1 antag,TRHR PAM,D1 PAM,LDHA inh,D1 ag
COc1ccc(S(=O)(=O)Nc2cccc(-c3ccc(N4CCCCCC4)nn3)c2)cc1F,0.7,-10.7,-9.5,2.8,-1.1,-0.5
Cc1ccc(OCC(=O)NC(C)c2ccc(Cl)c(Cl)c2)c([N+](=O)[O-])n1 (stereo unspecified),-0.3,-35.6*,-5.5,-8.2,1.5,9.5
CCN(CC)C(=O)c1c(NC(=O)c2ccccc2F)sc2c1CCC(C)C2 (stereo unspecified),·,·,·,·,-8.7,·
Cc1ccc(C(C(=O)NC2CCCCC2)N(Cc2ccccc2)C(=O)Cc2c[nH]c3ccccc23)o1 (stereo unspecified),-0.5,-82.0*,-2.2,-6.3,0.4,1.8
NC(=O)c1ccc(S(=O)(=O)N2CCN(C(=O)c3cc4c(s3)CCCCC4)CC2)cc1,·,·,·,·,5.8,·
Nc1cc(C(Cl)=C(Cl)Cl)c(S(N)(=O)=O)cc1S(N)(=O)=O,-0.6,-32.5*,-8.5,-6.7,-5.4,-0.3
N#C/C(=C/c1ccc(O)c(O)c1)C(=O)NCc1ccc(Cl)cc1,-1.6,-32.9*,7.9,·,13.2,78.7*
CCOC(=O)c1[nH]c(C)c(C(=O)OC(C)C(=O)OC)c1C (stereo unspecified),·,·,·,·,0.1,·

# Screening data deposited in PubChem by National Center for Advancing Translational Sciences (NCATS).
